This is part of a sample that, as a whole, favours compounds with a hit. Of some 83,000 tested, about 20% had one in any assay.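 Single-concentration screen, 48 h exposure, 96-well plates. Endpoint: percent growth. Below 10 = active.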 Unmarked numbers belong to inactive results. Active and inactive are the calls of the source.
test system: UO-31 renal; experiment: NCI-60 one-dose screen, 48 h (100 = growth as untreated, 0 = no growth, -100 = all killed); settings: 10 µM

Row | Compound | growth
1 | O=C(/C=C/c1ccco1)c1nc2ccccc2n1Cc1ccc(Br)cc1 | 34.4%
2 | O=C(/C=C/c1ccco1)c1nc2ccccc2n1Cc1ccc(F)cc1 | 46.8%
3 | COc1cc2cc(C(=O)N3C[C@@H](CCl)c4c3cc(OC(=O)N3CCN(C)[C@@H]5CSSC[C@@H]53)c3ccccc43)[nH]c2c(OC)c1OC | -33.5% (active)
4 | C#CC[Se]C(=O)c1ccc2n[se]nc2c1 | 22.6%
5 | O=C(/C=C/c1ccc(Cl)cc1Cl)c1nc2ccccc2n1Cc1ccc(F)cc1 | 36.5%
6 | O=C(/C=C/c1ccc(Cl)cc1)c1nc2ccccc2n1Cc1ccc(Br)cc1 | 42.6%
7 | CCOP(=O)(OCC)C(NC(C)=O)C(=O)SCCN (centres undefined) | 81%
8 | COc1cc2cc(C(=O)N3C[C@@H](CCl)c4c3cc(OC(=O)N3CCN(C)[C@@H]5CSSC[C@H]53)c3ccccc43)[nH]c2c(OC)c1OC | -52% (active)
9 | COc1ccc2cc([C@H](C)C(=O)[Se]CCC#N)ccc2c1 | -71.2% (active)
10 | CC12OOC(C)(OO1)C2CCC(=O)OCCNc1ccnc2cc(Cl)ccc12 (centres undefined) | -97.2% (active)
11 | CC(C)N=C([Se])NC(=O)c1cccs1 | 12.4%
12 | Cc1ccc2[nH]c(=S)n(-c3ccc(F)cc3)c(=O)c2c1 | 82.7%
13 | CCOC(=O)C1=C(Nc2ccccc2)C(=O)OC12C(=O)Nc1ccccc12 (centres undefined) | 73.2%
14 | CC12CCC3(CCC(=O)NCCCNc4ccnc5cc(Cl)ccc45)[C@@](C)(OO[C@]3(C)O1)O2 | -50.1% (active)
15 | CC[C@]12C=CCN3CC[C@@]4(c5ccc(OC)cc5N(C)[C@H]4[C@@](O)(C(=O)OC)[C@@H]1OC(=O)CCCC[P+](C1CCCCC1)(C1CCCCC1)C1CCCCC1)[C@@H]32 | 78.9%
16 | CC(=O)Oc1ccccc1C(=O)[Se]C(=NC(C)C)NC(C)C | -100% (active)
17 | COCCOCCOCCOc1ccc(-n2cc(CCCN(CCNc3ccnc4cc(Cl)ccc34)C(=O)CCC(=O)O[C@@H]3O[C@@H]4OC5(C)CC[C@H]6[C@H](C)CC[C@@H]([C@H]3C)[C@@]46OO5)nn2)cc1 | 16.4%
18 | C[C@H]1[C@@H](CC(=O)N[C@@H](Cc2coc3ccccc23)B(O)O)O[C@@H]2OC3(C)CC[C@H]4[C@H](C)CC[C@@H]1[C@@]24OO3 | 18.3%
19 | COP(=O)(CC(F)(F)C(F)(F)F)OC | -81.8% (active)
20 | CC12OOC(C)(OO1)C2CCC(=O)NCCNc1ccnc2cc(Cl)ccc12 (centres undefined) | 76.1%

Row | Compound | growth
21 | CC[C@]12C=CCN3CC[C@@]4(c5ccc(OC)cc5N(C)[C@H]4[C@@](O)(C(=O)OC)[C@@H]1OC(=O)CCC[P+](c1ccc(C)cc1)(c1ccc(C)cc1)c1ccc(C)cc1)[C@@H]32 | -97.4% (active)
22 | CC(C)N=C([Se])NC(=O)c1ccccc1 | -99% (active)
23 | CC[C@]12C=CCN3CC[C@@]4(c5ccc(OC)cc5N(C)[C@H]4[C@@](O)(C(=O)OC)[C@@H]1OC(=O)CCC[P+](C1CCCCC1)(C1CCCCC1)C1CCCCC1)[C@@H]32 | 76.8%
24 | CC1=C(COCCOC(=O)c2ccc(S(=O)(=O)F)cc2)C2=C(C)C3(CC3)[C@@](C)(O)C(=O)C2=C1 | -33.3% (active)
25 | CC[C@]12C=CCN3CC[C@@]4(c5ccc(OC)cc5N(C)[C@H]4[C@@](O)(C(=O)OC)[C@@H]1OC(=O)CCCC[P+](c1ccc(OC)cc1)(c1ccc(OC)cc1)c1ccc(OC)cc1)[C@@H]32 | 15.5%
26 | CC1=C(CCC=NNC(N)=O)C2=C(C)C3(CC3)[C@@](C)(O)C(=O)C2=C1 | -65.2% (active)
27 | CC[C@@]12CC(C(=O)OC)=C3Nc4cc5c(cc4[C@@]34CCN(C[C@H]3O[C@H]31)[C@@H]24)[C@@H]1[C@H](O5)[C@@H](O)[C@@]2(CC)CC(C(=O)OC)=C3Nc4cc(OC)ccc4[C@@]34CCN1[C@@H]24 | 10.1%
28 | CCOP(=O)(CC(F)(F)C(F)(F)F)OCC | 25.1%
29 | CC1=C2C(=C[C@@](C)(COP(=O)(Oc3ccccc3)Oc3ccccc3)[C@@H]2O)C(=O)[C@@](C)(O)C12CC2 | -68.6% (active)
30 | CC(=O)Oc1ccccc1C(=O)NC([Se])=NC1CCCCC1 | -87.7% (active)
31 | C[C@H]1[C@H](OC(=O)CCC(=O)N(CCCc2cn(-c3ccc(CN4CCOCC4)cc3)nn2)CCNc2ccnc3cc(Cl)ccc23)O[C@@H]2OC3(C)CC[C@H]4[C@H](C)CC[C@@H]1[C@@]24OO3 | 13.1%
32 | O=C(/C=C/c1ccc(Cl)cc1)c1nc2ccccc2n1Cc1ccc(F)cc1 | 31.4%
33 | CC1=C(CCC=O)C2=C(C)C3(CC3)[C@@](C)(O)C(=O)C2=C1 | -99.7% (active)
34 | O=C(NC([Se])=NC1CCCCC1)c1ccc2c(c1)OCO2 | 38.5%
35 | C[C@H]1[C@H](OC(=O)CCC(=O)N(CCCc2cn(-c3ccc(C#N)cc3)nn2)CCNc2ccnc3cc(Cl)ccc23)O[C@@H]2OC3(C)CC[C@H]4[C@H](C)CC[C@@H]1[C@@]24OO3 | 15%
36 | C[C@H]1[C@@H](Oc2ccc(-c3cn(-c4ccnc5cc(Cl)ccc45)nn3)cc2)O[C@@H]2OC3(C)CC[C@H]4[C@H](C)CC[C@@H]1[C@@]24OO3 | 10.7%
37 | COc1ccc(/C=C/C(=O)c2nc3ccccc3n2Cc2ccc(Br)cc2)cc1 | 52.4%
38 | COC(=O)CCn1c(-c2ccc(-n3cc(-c4ccc(O[C@H]5O[C@@H]6OC7(C)CC[C@H]8[C@H](C)CC[C@@H]([C@H]5C)[C@@]68OO7)cc4)nn3)cc2)nc2ccccc21 | 6.53% (active)
39 | C[C@H]1[C@H](OC(=O)CCC(=O)N(CCCc2cn(-c3ccc([N+](=O)[O-])cc3)nn2)CCNc2ccnc3cc(Cl)ccc23)O[C@@H]2OC3(C)CC[C@H]4[C@H](C)CC[C@@H]1[C@@]24OO3 | 18.3%
